Values without a mark were called inactive. Records with an inconclusive call do not appear. Calls of active or inactive are those of the source. Unless noted, calls come from the whole dose curve; as a rule, active = well fitted curve in the direction sought with a large enough effect; inconclusive = small, poorly fitted or top-dose-only effect, or another doubt; inactive = no such curve, though single readings can be large; an effect the other way counts as inactive or inconclusive.

Test [1] can be described thus: qHTS for differential inhibitors of proliferation of Plasmodium falciparum line 7G8 (AID 1815).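 Note: parasite growth measured after three days of incubation.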 Note: potency is the fitted concentration of half-maximal effect.
The nature of test [2]: qHTS for differential inhibitors of proliferation of Plasmodium falciparum line GB4 (AID 1816).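 Note: parasite growth measured after 72 h incubation.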 Note: potency is the fitted concentration of half-maximal effect. Particulars: Potency: Plasmodium falciparum GB4 proliferation inhibition. In general terms: Quantitative high-throughput screening tests each substance at several concentrations.
The nature of test [3]: qHTS for differential inhibitors of proliferation of Plasmodium falciparum line 3D7 (AID 1876). Note: potency is the fitted concentration of half-maximal effect.
The nature of test [4]: qHTS for differential inhibitors of proliferation of Plasmodium falciparum line D10 (AID 1877).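 Note: parasites grown with compound for 72 h before DNA staining.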 Note: potency is the fitted concentration of half-maximal effect.
Test [5] in a line: qHTS for differential inhibitors of proliferation of Plasmodium falciparum line Dd2 (AID 1882). Note: nearly all actives have a fitted effect of over 65% in size. Note: potency is the fitted concentration of half-maximal effect. As to conditions: Potency: Plasmodium falciparum Dd2 proliferation inhibition. In short, it runs like this: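 Dd2-infected erythrocytes (0.3% parasitemia, 2.5% hematocrit final) incubated with compound 72 h at 37 C, 5% CO2; lysed with saponin/Triton buffer containing SYBR Green I, incubated overnight in the dark, then read by fluorescence (485/535 nm). Normalized to 0.29 uM artemisinin and DMSO.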

Test [6] in a line: qHTS for differential inhibitors of proliferation of Plasmodium falciparum line W2 (AID 1883).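 Note: potency is the fitted concentration of half-maximal effect; parasites grown with compound for 72 h before lysis and staining.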 As to conditions: Potency: Plasmodium falciparum W2 proliferation inhibition.
Test [7] can be described thus: qHTS for differential inhibitors of proliferation of Plasmodium falciparum line HB3 (AID 1886).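 Note: parasites grown with compound for 72 h before SYBR Green readout.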 Note: potency is the fitted concentration of half-maximal effect. As to conditions: Potency: Plasmodium falciparum HB3 proliferation inhibition.
The target of test [8] is Ferritin light chain (Equus caballus) (UniProt P02791). As to the kind of experiment: qHTS Validation Assay for Identification of Novel General Anesthetics (AID 2323). Note: series mostly up to about 77 µM. In short, it runs like this: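 Competitive displacement of profluorescent 1-aminoanthracene (1-AMA, 50% saturated solution in PBS) from 10 uM horse-spleen apoferritin. Compounds incubated 10 min at room temperature; fluorescence read at 380 nm excitation/535 nm emission, normalized to free 1-AMA and complex, fitted with four-parameter Hill equation.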

The target in test [9] is ATP-dependent DNA helicase Q1 (Homo sapiens) (UniProt P46063). Put plainly: qHTS Validation Assay for Inhibitors of RecQ-Like Dna Helicase 1 (RECQ1) (AID 2353). In short, it runs like this:
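50 nM RECQ1T1 preincubated 15 min with compound in Tris pH 8.0 buffer with MgCl2, DTT, Tween-20 and 2.5 ug/ml poly(dI-dC); started with 200 nM TAMRA/BHQ-2 forked duplex and 2 mM ATP. Unwinding read as fluorescence (525/598 nm), two reads 2 h apart.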

Test [10] in a line: Quantitative high throughput screen for delayed death inhibitors of the malarial parasite plastid, 96 hour incubation (AID 488745). Note: nearly all actives have a fitted effect of over 70% in size. Note: potency is the fitted concentration of half-maximal effect. A digest of the protocol: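 Infected erythrocytes were added to compound in Albumax-supplemented RPMI 1640 at 0.1% parasitemia and 2% hematocrit (final), incubated 96 h at 37 C under 5% CO2, then luciferase reagent was added and luminescence measured.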

Test [11] can be described thus: Quantitative high throughput screen for delayed death inhibitors of the malarial parasite plastid, 48 hour incubation (AID 488752). Note: nearly all actives have a fitted effect of over 65% in size. Note: potency is the fitted concentration of half-maximal effect. A digest of the protocol:
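Readout is firefly luciferase luminescence from a reporter integrated into the parasite genome, with lower signal taken as inhibited growth. Infected red cells (0.1% parasitemia, 2% hematocrit final) are cultured with compound for one 48 h cycle at 37 C.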

Test [12] concerns the target M-phase phosphoprotein 8 (Homo sapiens) (UniProt Q99549). As to the kind of experiment: qHTS Validation Assay for Inhibitors for MPP8 Chromodomain Interactions with Methylated Histone Tails (AID 488949). Note: nearly all actives have a fitted effect of over 55% in size. Note: potency is the fitted concentration of half-maximal effect. In short, it runs like this: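 MPP8 (50 nM) was preincubated with biotinylated H3(1-18)K9me3 peptide (50 nM) in PBS pH 7.4, 0.01% Tween-20 for 30 min at room temperature, then with compounds for 30 min; binding was detected by AlphaScreen.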

Test [13] deals with Transient receptor potential cation channel subfamily V member 1 (Homo sapiens) (UniProt Q8NER1). Put plainly: HTS Assay for Compounds that Act as Enhancers of the Vanilloid Receptor 1 (AID 488979). A digest of the protocol:
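TRPV1 cells loaded with Fluo-8 calcium dye; compound added and Ca2+ signal (ex 480/em 520 nm) followed 3 min, then capsaicin at EC20 added and read 2 more min to detect enhancement.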

In test [14] the target is Thyrotropin receptor (Homo sapiens) (UniProt P16473). Put plainly: qHTS Assay for Antagonists of the Thyroid Stimulating Hormone Receptor (AID 488980). Note: series mostly up to about 58 µM. In short, it runs like this: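 HEK293 cells transfected with human TSHR, suspended in HEPES-buffered HBSS with 70 uM RO 20-1724, were treated with compounds plus TSH at EC80 (4 nM final). cAMP was measured by competitive HTRF (cryptate anti-cAMP antibody, cAMP-d2 acceptor).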

Test [15] addresses Galactokinase (Homo sapiens) (UniProt P51570). As to the kind of experiment: qHTS Validation Assay for Inhibitors of Human Galactokinase (GALK) (AID 493189). In short, it runs like this:
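GALK (5 nM) with 35 uM ATP and 100 uM galactose in HEPES pH8.0, MgCl2, NaCl, DTT, BSA; 1 h at room temperature. Residual ATP read by Kinase-Glo Plus luminescence after 10 min.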

Test [16] has as its target Cytochrome P450 3A4 (Homo sapiens) (UniProt P08684). Put plainly: qHTS Assay for Inhibitors and Substrates of Cytochrome P450 3A4 (AID 884). Note: nearly all actives have a fitted effect of over 50% in size. Note: potency is the fitted concentration of half-maximal effect. In short, it runs like this: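 20 nM human CYP3A4 with 25 uM Luciferin-PPXE (at KM) in 200 mM KPO4, preincubated 10 min with compound; NADPH regeneration started a 60 min RT reaction. Luciferin detected by luminescence, normalized to 57 uM ketoconazole as full inhibition.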

Test [17] deals with Cytochrome P450 2C9 (Homo sapiens) (UniProt P11712). As to the kind of experiment: qHTS Assay for Inhibitors and Substrates of Cytochrome P450 2C9 (AID 883). Note: nearly all actives have a fitted effect of over 60% in size. Note: potency is the fitted concentration of half-maximal effect. A digest of the protocol:
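Signal: luciferase luminescence reporting luciferin produced by CYP2C9. Conditions: 10nM enzyme, Luciferin-H 100uM at KM, 25mM KPO4, 37C, 60 min NADPH-driven reaction. Reference: 57uM sulphaphenazole as 100% inhibition.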

In test [18] the target is DNA dC->dU-editing enzyme APOBEC-3G (Homo sapiens) (UniProt Q9HC16). As to the kind of experiment: qHTS for inhibitors of Vif-A3G interactions: Validation (AID 588379). In short, it runs like this:
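HeLa cells stably expressing Vif and A3G-eYFP, 700 cells/well, incubated overnight at 37 deg C, then exposed to compound overnight at 37 deg C. Inhibition of Vif-mediated degradation read as increased yellow fluorescence (Ex 488/Em 500-530) by laser-scanning cytometry.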

For test [19], the system named is HIV-1 nucleocapsid protein NCp7 (binding to TG oligonucleotide). Put plainly: HIV Nucleocapsid (AID 346; call rule not given here;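 note: potency is the fitted concentration of half-maximal effect; potency is for inhibitors that block NC binding and lower polarization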). Particulars: HIV-1 NC / fluorescein-TGTGTGTG probe, fluorescence polarization. In short, it runs like this:
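HIV-1 NC (100 nM) binding to fluorescein-labelled ssDNA TG4xF (10 nM) in Hepes pH 7.5, 250mM NaCl, 1uM ZnCl2, TCEP and 2-mercaptoethanol; compounds pin-transferred, 1 hr room temperature, fluorescence polarization read on CCD imager.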
Background: Fluorescence polarisation rises when a labelled molecule tumbles more slowly, as on binding a larger partner.

Sequence of M-phase phosphoprotein 8 (Homo sapiens) (Q99549 whole entry, looked up): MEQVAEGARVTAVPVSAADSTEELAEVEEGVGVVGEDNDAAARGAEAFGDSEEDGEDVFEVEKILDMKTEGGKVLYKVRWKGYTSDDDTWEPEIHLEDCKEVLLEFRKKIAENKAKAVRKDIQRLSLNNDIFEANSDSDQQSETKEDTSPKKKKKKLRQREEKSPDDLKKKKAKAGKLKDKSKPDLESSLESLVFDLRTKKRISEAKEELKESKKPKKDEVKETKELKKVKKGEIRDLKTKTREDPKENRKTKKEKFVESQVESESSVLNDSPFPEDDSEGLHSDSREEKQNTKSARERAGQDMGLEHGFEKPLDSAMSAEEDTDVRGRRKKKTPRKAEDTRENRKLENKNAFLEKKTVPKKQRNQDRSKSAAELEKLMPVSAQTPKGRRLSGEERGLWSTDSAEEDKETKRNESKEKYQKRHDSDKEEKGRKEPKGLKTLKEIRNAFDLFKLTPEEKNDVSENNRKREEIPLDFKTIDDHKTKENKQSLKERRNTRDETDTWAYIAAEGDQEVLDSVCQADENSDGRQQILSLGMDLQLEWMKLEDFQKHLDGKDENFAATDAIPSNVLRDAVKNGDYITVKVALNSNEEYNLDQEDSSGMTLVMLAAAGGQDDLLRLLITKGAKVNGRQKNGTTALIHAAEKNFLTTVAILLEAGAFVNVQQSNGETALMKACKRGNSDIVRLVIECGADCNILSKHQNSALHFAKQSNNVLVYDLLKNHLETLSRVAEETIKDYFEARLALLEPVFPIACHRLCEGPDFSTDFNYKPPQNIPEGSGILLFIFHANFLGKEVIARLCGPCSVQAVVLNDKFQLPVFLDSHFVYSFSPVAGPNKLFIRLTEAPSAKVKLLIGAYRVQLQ
Sequence of ATP-dependent DNA helicase Q1 (Homo sapiens) (P46063 whole entry, looked up): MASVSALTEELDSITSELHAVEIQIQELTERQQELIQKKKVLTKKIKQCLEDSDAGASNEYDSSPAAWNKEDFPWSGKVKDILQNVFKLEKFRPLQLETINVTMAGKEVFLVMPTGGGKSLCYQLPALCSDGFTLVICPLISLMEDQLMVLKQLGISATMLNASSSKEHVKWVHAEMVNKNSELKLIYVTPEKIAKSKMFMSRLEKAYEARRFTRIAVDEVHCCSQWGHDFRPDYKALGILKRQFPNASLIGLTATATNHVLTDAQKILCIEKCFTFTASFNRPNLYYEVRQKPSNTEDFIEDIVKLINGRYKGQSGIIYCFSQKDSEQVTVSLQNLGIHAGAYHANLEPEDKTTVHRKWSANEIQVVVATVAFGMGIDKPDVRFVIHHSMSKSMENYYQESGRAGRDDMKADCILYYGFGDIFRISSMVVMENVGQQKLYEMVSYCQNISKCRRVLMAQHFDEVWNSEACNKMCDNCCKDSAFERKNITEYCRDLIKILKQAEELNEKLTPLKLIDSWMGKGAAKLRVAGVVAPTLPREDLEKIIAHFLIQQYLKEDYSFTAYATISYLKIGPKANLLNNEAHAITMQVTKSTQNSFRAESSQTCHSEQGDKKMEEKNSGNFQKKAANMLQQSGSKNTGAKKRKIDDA
Sequence of Ferritin light chain (Equus caballus) (P02791 2-175 limits assumed): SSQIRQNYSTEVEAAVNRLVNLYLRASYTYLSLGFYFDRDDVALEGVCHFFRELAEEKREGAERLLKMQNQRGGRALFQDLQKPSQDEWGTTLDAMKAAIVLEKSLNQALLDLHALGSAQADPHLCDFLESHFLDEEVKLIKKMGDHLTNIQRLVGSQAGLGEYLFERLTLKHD
Sequence of Transient receptor potential cation channel subfamily V member 1 (Homo sapiens) (Q8NER1 whole entry, looked up): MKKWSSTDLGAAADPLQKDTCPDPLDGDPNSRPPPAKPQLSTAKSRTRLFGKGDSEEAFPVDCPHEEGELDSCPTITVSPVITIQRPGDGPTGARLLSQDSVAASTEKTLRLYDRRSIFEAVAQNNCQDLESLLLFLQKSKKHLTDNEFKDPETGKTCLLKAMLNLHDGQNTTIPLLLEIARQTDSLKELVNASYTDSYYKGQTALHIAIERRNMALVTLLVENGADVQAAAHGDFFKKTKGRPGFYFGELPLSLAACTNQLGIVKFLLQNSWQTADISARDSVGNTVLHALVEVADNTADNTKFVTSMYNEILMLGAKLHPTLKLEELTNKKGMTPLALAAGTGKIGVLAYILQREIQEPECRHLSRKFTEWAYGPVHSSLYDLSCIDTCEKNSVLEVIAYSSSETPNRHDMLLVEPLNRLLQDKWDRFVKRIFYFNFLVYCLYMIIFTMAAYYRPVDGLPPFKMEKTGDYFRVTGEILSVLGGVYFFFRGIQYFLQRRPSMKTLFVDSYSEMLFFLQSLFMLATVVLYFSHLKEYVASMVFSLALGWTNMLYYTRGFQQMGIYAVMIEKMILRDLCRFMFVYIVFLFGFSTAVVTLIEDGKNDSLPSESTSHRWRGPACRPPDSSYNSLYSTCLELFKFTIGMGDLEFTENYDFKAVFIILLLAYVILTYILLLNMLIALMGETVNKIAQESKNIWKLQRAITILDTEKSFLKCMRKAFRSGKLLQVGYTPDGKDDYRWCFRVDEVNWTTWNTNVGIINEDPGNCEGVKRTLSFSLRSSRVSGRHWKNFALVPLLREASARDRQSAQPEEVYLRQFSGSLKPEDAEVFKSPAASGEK
Sequence of DNA dC->dU-editing enzyme APOBEC-3G (Homo sapiens) (Q9HC16 whole entry, looked up): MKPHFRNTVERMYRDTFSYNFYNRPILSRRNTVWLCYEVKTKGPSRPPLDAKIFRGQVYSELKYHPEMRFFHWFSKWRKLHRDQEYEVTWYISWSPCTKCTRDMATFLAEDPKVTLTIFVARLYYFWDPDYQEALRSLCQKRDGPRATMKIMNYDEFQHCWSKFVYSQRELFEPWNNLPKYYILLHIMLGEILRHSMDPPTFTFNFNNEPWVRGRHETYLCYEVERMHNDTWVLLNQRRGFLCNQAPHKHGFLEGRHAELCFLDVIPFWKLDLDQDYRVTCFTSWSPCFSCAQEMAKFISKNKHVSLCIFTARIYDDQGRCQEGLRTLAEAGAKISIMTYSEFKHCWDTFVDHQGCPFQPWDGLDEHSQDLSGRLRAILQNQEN
Sequence of Thyrotropin receptor (Homo sapiens) (P16473 whole entry, looked up): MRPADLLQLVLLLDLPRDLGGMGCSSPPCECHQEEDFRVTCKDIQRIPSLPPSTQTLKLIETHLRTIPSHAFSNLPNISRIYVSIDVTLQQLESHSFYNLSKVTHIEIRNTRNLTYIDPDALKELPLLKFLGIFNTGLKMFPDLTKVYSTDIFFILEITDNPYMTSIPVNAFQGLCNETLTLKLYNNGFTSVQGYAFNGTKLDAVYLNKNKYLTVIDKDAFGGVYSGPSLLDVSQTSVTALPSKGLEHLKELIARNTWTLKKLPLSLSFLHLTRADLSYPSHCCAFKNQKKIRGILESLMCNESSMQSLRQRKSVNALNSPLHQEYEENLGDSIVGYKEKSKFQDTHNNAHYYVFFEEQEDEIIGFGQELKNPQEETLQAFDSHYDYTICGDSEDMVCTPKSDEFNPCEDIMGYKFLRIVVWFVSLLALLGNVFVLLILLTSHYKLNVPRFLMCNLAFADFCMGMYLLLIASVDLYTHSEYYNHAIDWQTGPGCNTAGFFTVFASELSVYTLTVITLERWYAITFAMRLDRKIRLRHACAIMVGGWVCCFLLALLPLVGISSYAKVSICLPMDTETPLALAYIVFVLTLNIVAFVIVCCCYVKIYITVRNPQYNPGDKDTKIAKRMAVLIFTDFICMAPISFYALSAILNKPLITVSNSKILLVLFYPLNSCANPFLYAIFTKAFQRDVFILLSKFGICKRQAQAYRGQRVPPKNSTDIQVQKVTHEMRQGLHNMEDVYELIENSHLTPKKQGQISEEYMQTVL
Sequence of Cytochrome P450 3A4 (Homo sapiens) (P08684 whole entry, looked up): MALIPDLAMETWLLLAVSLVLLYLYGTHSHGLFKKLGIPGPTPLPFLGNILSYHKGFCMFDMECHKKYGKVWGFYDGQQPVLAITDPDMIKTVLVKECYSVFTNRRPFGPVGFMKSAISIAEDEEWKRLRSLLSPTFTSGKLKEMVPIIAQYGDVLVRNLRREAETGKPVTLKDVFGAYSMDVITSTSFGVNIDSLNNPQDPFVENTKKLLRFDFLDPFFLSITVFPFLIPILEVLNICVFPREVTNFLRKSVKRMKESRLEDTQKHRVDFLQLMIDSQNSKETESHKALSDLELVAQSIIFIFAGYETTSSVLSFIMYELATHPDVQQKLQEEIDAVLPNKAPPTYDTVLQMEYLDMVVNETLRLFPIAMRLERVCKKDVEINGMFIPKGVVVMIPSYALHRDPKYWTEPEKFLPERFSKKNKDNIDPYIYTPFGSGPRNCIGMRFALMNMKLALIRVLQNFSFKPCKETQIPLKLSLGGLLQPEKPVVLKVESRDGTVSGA
Sequence of Cytochrome P450 2C9 (Homo sapiens) (P11712 whole entry, looked up): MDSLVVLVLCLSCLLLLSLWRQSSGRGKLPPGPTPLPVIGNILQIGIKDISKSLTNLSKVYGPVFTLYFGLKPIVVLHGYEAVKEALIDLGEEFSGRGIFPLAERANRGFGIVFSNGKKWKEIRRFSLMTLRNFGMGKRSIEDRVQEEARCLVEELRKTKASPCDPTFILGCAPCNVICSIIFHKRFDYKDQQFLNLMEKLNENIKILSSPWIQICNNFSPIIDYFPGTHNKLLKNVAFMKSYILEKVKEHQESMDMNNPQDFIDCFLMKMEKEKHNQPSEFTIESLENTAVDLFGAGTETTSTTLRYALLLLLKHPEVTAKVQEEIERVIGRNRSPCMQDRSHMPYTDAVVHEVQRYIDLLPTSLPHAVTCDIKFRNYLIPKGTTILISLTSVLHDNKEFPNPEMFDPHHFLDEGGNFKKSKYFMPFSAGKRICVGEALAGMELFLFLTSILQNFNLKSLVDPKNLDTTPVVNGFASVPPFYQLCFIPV

Turning to `CCCN1CCc2cccc3c2C1Cc1ccc(O)c(O)c1-3` (configuration not stated), the Potency in test [1] was 2240 nM (active); in [2], 2000 nM (active); in test [3], 2510 nM (active); in test [4] it was 2510 nM (active); in test [5], 3160 nM (active); in test [6] it was 2000 nM (active). The Potency in [7] is 2000 nM (active); in test [10], 2940 nM (active); in test [11], 1850 nM (active); in test [12], 20000 nM (active). Further, the Potency result in test [8] was “inactive”. For the same molecule, the call in test [9], in test [13], in test [14] and in test [15] was inactive.

In the case of `CC(=O)OC1CC2C(C)(C)C(=O)C=C[C@]2(C)C2CC[C@]3(C)C(=CC(=O)OC3c3ccoc3)[C@]12C` (some centres not stated), in test [16], the Potency is 15800 nM (active).

Take `COc1cc2c(cc1-c1cc3cc4ccoc4cc3oc1=O)OCO2`: the Potency in test [16] is 398 nM (active).

Take `O=C(OC1CCN(CCCl)CC1)C(c1ccccc1)c1ccccc1`: the Potency is 7940 nM (active) in [1]; 5620 nM (active) in test [2]; 12600 nM (active) in [3]; 12600 nM (active) in [4]; 7080 nM (active) in test [5]; 2240 nM (active) in test [6]. Also, the Potency in [7] was 11200 nM (active). Also, the Potency entry in test [8] and in [12] was “inactive” in each case. Also, the outcome in [9], in [13], in test [14] and in [15] was inactive.

Turning to `COc1cc2occc2c2oc(=O)ccc12`, in [16], the Potency is 12600 nM (active).

For the molecule `O=C(Oc1ccccc1)N1CCC2(CCN(Cc3ccncc3)CC2)CC1`, the Potency in test [17] is 3980 nM (active).

In the case of `COc1cc2c(cc1O)CC1c3c(cc(O)c(OC)c3-2)CCN1C` (configuration not stated), in [16], the Potency is 25100 nM (active). The molecule was called inactive in test [18].

As for `O=C(Oc1ccccc1)N1CCC2(CCCN(Cc3nccs3)C2)CC1`, in test [19], the Potency is over 20000 nM.

As for `CNCC[C@@H](Oc1ccc(C(F)(F)F)cc1)c1ccccc1`, the Potency in test [6] is 4470 nM (active).

Take `C[C@]12CC[C@H](O)CC1=CCC1C2CC[C@]2(C)C(=O)CC[C@@H]12` (some centres not stated): the Potency entry in test [1], in [2], in test [3], in test [4], in test [5] and in test [7] was “inactive” in each case. For the same molecule, the Potency result in test [8], in test [10], in test [11] and in test [12] was “inactive” throughout. In addition, the molecule was called inactive in test [9], in test [13], in test [14], in [15] and in test [18].

Regarding `CC1=NCCc2c1[nH]c1cc(O)ccc21`, the Potency result in [17] was “inactive”.

Turning to `N#Cc1cccc(NC(=O)N2CC[C@@]3(CCCN(C(=O)Oc4ccccc4)C3)C2)c1`, the Potency result in test [17] is “inactive”.

Consider `O=C(Nc1ccccc1)N1CCC2(CC1)CCN(C(=O)Oc1ccccc1)CC2`, for which, in test [16], the Potency result is “inactive”.

For `O=C(Oc1ccccc1)N1CCC2(CCN(Cc3nccs3)CC2)CC1`, the Potency entry in [16] was “inactive”.

On to `C=C(C)C1Cc2c(ccc3c(=O)c4c(oc23)COc2cc(OC)c(OC)cc2-4)O1` (configuration not stated), for which, in test [16], the Potency entry is “inactive”.

As for `CN1CCCC2(CCN(C(=O)c3ccncc3)CC2)C1`, in test [17], the Potency entry is “inactive”.

Regarding `CC(C)C[C@H]1C(=O)N2CCCC2[C@]2(O)O[C@](NC(=O)[C@@H]3C=C4c5cccc6[nH]c(Br)c(c56)C[C@H]4N(C)C3)(C(C)C)C(=O)N12` (some centres not stated), the Potency in [1] was 891 nM (active); in [2], 1780 nM (active); in test [3] it was 2000 nM (active); in test [4] it was 2510 nM (active); in test [5], 2000 nM (active); in test [6] it was 1260 nM (active). Moreover, the Potency in [7] was 1580 nM (active).

Consider `C/C=C/c1ccc2c(c1)OCO2`, for which the outcome in test [18] was inactive.

Turning to `C[C@@]12CC[C@H]3[C@@H](CC[C@@H]4C[C@H]5S[C@H]5C[C@]43C)[C@H]1CC[C@H]2O`, the Potency in [17] is 5 nM (active).

For the molecule `COc1ccc2c(c1OC)C(=O)O[C@H]2[C@H]1c2cc3c(cc2CCN1C)OCO3`, in test [17], the Potency is 3980 nM (active).

The values are drawn from PubChem BioAssay (NCATS).
